Screens from PubChem.
In the library only some 1.8% were active in any assay of this set; here they are far more common.
LYPLA1 inh: LYPLA1 inhibitors, primary screen, counter-screen for PME1 inhibitor project, biochemical, fluorescence polarization, FP-Rh probe ABPP; Acyl-protein thioesterase 1 (Homo sapiens), O75608; recombinant LYPLA1; inhibition, % at 5.9 µM; 320,000 compounds, 0.16% hits;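 active = inhibition above the mean of all tested compounds plus 3 SD, set per campaign, cut at about 14% in these data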;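 note: inhibitors block serine hydrolase probe labeling of LYPLA1 so polarization falls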
PME-1 inh: PME-1 inhibitors via competitive probe labeling, primary screen, biochemical, fluorescence polarization, FP-Rh probe, HTS; recombinant PME-1; inhibition, % at 5.9 µM; 320,000 compounds, 0.53% hits; AID 2130, 2009;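 active = inhibition above the campaign mean of all compounds plus 3 SD, cut at about 26% in these data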;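 note: competitive labeling of PME-1 active site by serine hydrolase directed probe; inhibitors block probe labeling so polarization falls and inhibition rises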
PP1 inh: PP1-alpha phosphatase inhibitors, primary screen, counter-screen for PP5 inhibitor project, biochemical, fluorescence, OMFP substrate, single point. AID 2235, 2010. purified PP1alpha. 320,000 compounds, 0.9% hits. inhibition, % at 6.7 µM. Serine/threonine-protein phosphatase PP1-alpha catalytic subunit (Homo sapiens), P62136;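 active = inhibition above the mean inhibition of all tested compounds plus 3 SD, computed separately for each screening campaign, cut at about 15% in these data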
Target sequence (P62136 whole entry, looked up): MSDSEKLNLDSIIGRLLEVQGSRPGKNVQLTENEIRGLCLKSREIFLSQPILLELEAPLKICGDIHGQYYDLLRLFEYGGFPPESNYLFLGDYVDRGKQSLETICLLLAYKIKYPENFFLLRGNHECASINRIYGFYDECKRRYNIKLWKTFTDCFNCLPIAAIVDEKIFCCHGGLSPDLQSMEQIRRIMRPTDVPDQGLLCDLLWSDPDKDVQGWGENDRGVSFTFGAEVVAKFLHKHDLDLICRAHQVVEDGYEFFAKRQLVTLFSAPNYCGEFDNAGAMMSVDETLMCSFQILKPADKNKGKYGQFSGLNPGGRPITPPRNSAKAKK
PP5 inh: PP5 phosphatase inhibitors, primary screen, biochemical, fluorescence. Serine/threonine-protein phosphatase 5 (Homo sapiens), P53041. purified PP5c, OMFP substrate fluorescence. inhibition, % at 6.7 µM. 320,000 compounds, 0.18% hits;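 active = inhibition above the campaign's mean inhibition across all tested compounds plus 3 SD, cut at about 9.5% in these data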
Fam108B counter: mouse Fam108B serine hydrolase inhibitors, primary screen, counter-screen for RBBP9 inhibitor project, biochemical, fluorescence polarization; recombinant Fam108B, FP-Rh probe fluorescence polarization; inhibition, % at 9.51 µM; 300,000 compounds, 0.33% hits; AID 1947, 2009;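 active = inhibition above the screen mean inhibition plus 3 SD, computed separately per campaign, cut at about 18% in these data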;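 note: inhibitors lower polarization as less probe binds the enzyme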
LYPLA2 inh: LYPLA2 inhibitors, primary screen, counter-screen for PME1 inhibitor project, biochemical, fluorescence polarization, FP-Rh probe ABPP; Acyl-protein thioesterase 2 (Homo sapiens), O95372; recombinant LYPLA2; inhibition, % at 5.9 µM; 320,000 compounds, 0.38% hits; AID 2177, 2009;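 active = inhibition above the screen-wide mean plus 3 SD, limit set per campaign, cut at about 26% in these data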
Each line names hits and unclear results; the compound was inactive in the other large screens.

Cc1ccsc1/C=C/C1=Cc2c(sc(NC(=O)CSc3n[nH]c(N)n3)c2C#N)C(C)(C)C1	PP1 inh 17
Cc1cc(N2C(=O)C(=O)/C(=C(/O)c3ccc(F)cc3)C2c2cccc(Br)c2)no1 (stereo unspecified)	PP1 inh 16
O=c1cc(O)c2c(=O)n(Cc3ccccc3)c3ccccc3c2o1	PP1 inh 28.9
Cc1cc(O)c(-c2cc(C(=O)NCc3ccc4c(c3)OCO4)[nH]n2)cc1C	PP1 inh 16
Cc1ccccc1N(CC(=O)NC1CCCCC1)C(=O)CCC(=O)Nc1nccs1	PP1 inh 17
CCCCCN(C(=O)CCC(=O)OCc1ccc(C(C)(C)C)cc1)c1c(N)n(CCCC)c(=O)[nH]c1=O	none
O=C(CCNS(=O)(=O)c1cccc2nonc12)N1CCN(c2cccc(Cl)c2)CC1	LYPLA2 inh 48
CCCn1c(=N)n(CC(=O)c2ccc(Cl)cc2)c2ccccc21	none
CC1CCN(CCCNC(=O)c2ccc3c(=O)n(CCc4ccccc4)c(=O)[nH]c3c2)CC1	none
COc1ccc(/C=C2\Sc3ccc(C(=O)N4CCN(Cc5ccccc5)CC4)cc3N(C)C2=O)cc1OC	PME-1 inh 42
Cc1ccc(-n2c(-c3ccc(Br)cc3)c[n+]3c2CCc2ccc4cccnc4c2-3)cc1	PP1 inh 25.0
O=c1[nH]nc(CNc2ccc(C(F)(F)F)cc2)c2ccccc12	none
C/C(=N\OC(=O)c1ccccc1)c1cc(-c2ccc(Cl)cc2)no1	none
COC(=O)c1ccc2c(c1)N(Cc1nc(-c3ccc(Cl)cc3)oc1C)C(=O)C1CCCN21 (stereo unspecified)	PP1 inh 16
Cc1ccc(Nc2cc(C)c3c(O)cccc3n2)cc1C	PME-1 inh 31
Cc1cc(C(=O)Cn2nc(C(=O)O)c3ccccc3c2=O)c(C)n1-c1ccc(OC(F)F)cc1	PP1 inh 16.0
O=C1CCC(=O)N1c1ccc(-c2nc3ccccc3s2)cc1	none
O=C(O)c1ccc2c(=O)n(Cc3ccccc3)c(SCc3ccc([N+](=O)[O-])cc3)nc2c1	PP1 inh 18
O=C(Cc1ccccc1)Nc1ccccc1C(=O)N1CCN(c2ccccc2)CC1	none
COc1ccc(OC)c(N(C)S(=O)(=O)c2ccc3c(c2)N(C(C)=O)CCO3)c1	none
CC(C)=CCC/C(C)=C/CC/C(C)=C/CC/C(C)=C/CC1=C(C)C(=O)c2ccccc2C1=O	none
COc1cccc(C2/C(=C(/O)c3ccc(C)cc3)C(=O)C(=O)N2Cc2ccco2)c1 (stereo unspecified)	PP1 inh 16
CN1C(=O)[C@@H]2[C@H](C1=O)[C@@H]1C(=O)Nc3ccccc3C(=O)N1[C@@H]2c1ccc(Br)cc1	none
C=CCn1c(O)c2ccc(C(=O)N=NC(=O)c3ccc(F)cc3)cc2c1O	none
Oc1c(/C=C/C=C/C=Nc2ccccc2)sc(=S)n1Cc1ccccc1	none
COc1cc(OC)cc(C(=O)N2CCC(C(=O)NCCc3ccccc3)CC2)c1	none
CC1CCN(S(=O)(=O)c2ccc(C(=O)Nc3nnc(-c4ccccn4)o3)cc2)CC1	PP1 inh 16.8
O=C(Nc1nnc(-c2ccccn2)o1)c1cccc(Br)c1	PP1 inh 15.5
Cc1cc(C)nc(/N=C(\N)Nc2ccc(OCc3ccccc3)cc2)n1	LYPLA2 inh 30
O=C(NCCc1ccccc1)c1ccc2nc(-c3ccco3)c(-c3ccco3)nc2c1	PME-1 inh 30
O=c1c2ccccc2nc(/C=C/c2cccnc2)n1CCc1ccccc1	PP1 inh 16
OCC[C@@H]1C[C@@H](O)[C@H](O)[C@]2(CCc3ccccc3O2)O1	none
Cc1nn(Cc2ccc(Cl)cc2Cl)c(C)c1NC(=O)c1ccc(COc2cc(Cl)ccc2Cl)o1	none
Cc1nc2ccc(NC(=O)N3CCCCC3)cc2nc1C	none
Cc1cc(C)cc(-n2c3nc4ccccc4nc3c3c(=O)n(Cc4ccco4)cnc32)c1	PP1 inh 20
